# Pol kappa inh – DNA polymerase kappa (human) inhibition. Potency, µM (highest dose often 107 µM), for the others: at the top dose activity, negative = inhibition, actives largely listed as inhibitors. purified Pol kappa, fluorescent DNA synthesis assay, 10 min. AID 588579. hit rate 0.53% among 400,000; also: % is scaled to controls: 0 for no effect and ±100 for the full control effect
#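 50 nM final substrate added after 15 min RT preincubation of 10 nM Pol kappa with compound; fluorescence read at 0 and 10 min.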
# FEN1 inhibitor – blocks human flap endonuclease 1 | hit rate 0.35% among 390,000 | AID 588795 | Potency, µM (highest dose often 114 µM), for inactives: at the highest dose activity change, negative = inhibition, actives largely listed as inhibitors | Recombinant FEN1 flap cleavage, fluorescence, 15 min | P39748; also: % is scaled to controls: 0 for no effect and ±100 for the full control effect; nearly all actives have a fitted effect of over 65% in size
#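 Concentration–response screening of FEN1 (10 nM): 15 min compound preincubation at room temperature, reaction started with 50 nM substrate and read at 0 and 15 min. Corrected, normalized data were fitted by a four-parameter Hill equation.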
# WRN helicase inh-1 – WRN helicase (human) inhibition; Q14191; WRN helicase unwinding, fluorescent forked duplex, kinetic; Potency, µM (top dose mostly 114 µM), for the others: top-dose activity change, negative = inhibition, usual class: inhibitors; hit rate 0.46% among 360,000; AID 651768; also: % is scaled to controls: 0 for no effect and ±100 for the full control effect; nearly all actives have a fitted effect of over 55% in size
#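 Kinetic fluorescence helicase assay: unwinding of a quenched forked DNA duplex (100 nM final) with 2 mM ATP final raises red fluorescence (525/598 nm). Compounds sat 15 min at room temperature with 20 nM WRN beforehand.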
# POLH inh – inhibitors of human DNA polymerase eta; recombinant Pol eta, fluorescent DNA replication assay; Potency, µM (series often up to 114 µM), inactives show at the highest dose activity change, negative = inhibition, most hits filed as inhibitors; hit rate 1.2% among 390,000; also: % is scaled to controls: 0 for no effect and ±100 for the full control effect
#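 Pol eta at 10 nM preincubated with compounds 15 min at room temperature; reaction started with fluorescent substrate (50 nM final) and read kinetically at 0 and 10 min.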
# POLI inh – inhibitors of human DNA polymerase iota; hit rate 1% among 390,000; Potency, µM (doses to about 115 µM), for inactives: at the top dose activity, negative = inhibition, hits mostly inhibitors; AID 588590; Pol iota fluorescent replication assay, 10 min; Q9UNA4
#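 Fluorescent replication assay read twice, at 0 min and 10 min after adding 50 nM (final) substrate. Enzyme (10 nM) and compounds were first incubated 15 min at room temperature; enzyme-free buffer wells were negative controls.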
# POLB inh – blocks human DNA polymerase beta activity; P06746; Pol beta primer extension/strand displacement, fluorescence kinetic; Potency, µM (series often up to 114 µM), for inactives: at the highest dose activity change, negative = inhibition, usual class: inhibitors; hit rate 1.3% among 340,000; also: % is scaled to controls: 0 for no effect and ±100 for the full control effect
#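 Preincubation: enzyme (10 nM) with compound, 15 min, RT. Reaction: substrate added to 50 nM final. Reads: 0 and 10 min. Analysis: normalized, Hill fit.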
# WRN helicase inh-2 – WRN helicase inhibition, cherry-pick retest; hit rate 63% among 610; shares compounds with WRN helicase inh-1; Potency, µM (highest dose often 57.1 µM), for the others: at the highest dose activity, negative = inhibition, usual class: inhibitors; AID 720497; WRN helicase DNA unwinding, fluorescence kinetic; also: nearly all actives have a fitted effect of over 65% in size
# TO DNA binding – DNA binding via thiazole orange displacement | shares compounds with WRN helicase inh-1 | thiazole orange DNA binding displacement, fluorescence | Potency, µM (doses to about 57.1 µM), for the others: top-dose activity change, negative = inhibition, hits mostly inhibitors | hit rate 10% among 610 | AID 720499;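 also: drop in dye fluorescence marks compound binding to DNA; % is scaled to controls: 0 for no effect and ±100 for the full control effect; nearly all actives have a fitted effect of over 60% in size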
# BLM helicase inh – counter-screen for WRN helicase inhibitors: human BLM helicase inhibition | shares compounds with WRN helicase inh-1 | Recombinant BLM helicase DNA unwinding, red fluorescence | Potency, µM (series often up to 57.1 µM), inactives show at the top dose activity change, negative = inhibition, hits mostly inhibitors | hit rate 60% among 610 | AID 720503; also: nearly all actives have a fitted effect of over 60% in size
# Target sequence (P54132 whole entry, looked up): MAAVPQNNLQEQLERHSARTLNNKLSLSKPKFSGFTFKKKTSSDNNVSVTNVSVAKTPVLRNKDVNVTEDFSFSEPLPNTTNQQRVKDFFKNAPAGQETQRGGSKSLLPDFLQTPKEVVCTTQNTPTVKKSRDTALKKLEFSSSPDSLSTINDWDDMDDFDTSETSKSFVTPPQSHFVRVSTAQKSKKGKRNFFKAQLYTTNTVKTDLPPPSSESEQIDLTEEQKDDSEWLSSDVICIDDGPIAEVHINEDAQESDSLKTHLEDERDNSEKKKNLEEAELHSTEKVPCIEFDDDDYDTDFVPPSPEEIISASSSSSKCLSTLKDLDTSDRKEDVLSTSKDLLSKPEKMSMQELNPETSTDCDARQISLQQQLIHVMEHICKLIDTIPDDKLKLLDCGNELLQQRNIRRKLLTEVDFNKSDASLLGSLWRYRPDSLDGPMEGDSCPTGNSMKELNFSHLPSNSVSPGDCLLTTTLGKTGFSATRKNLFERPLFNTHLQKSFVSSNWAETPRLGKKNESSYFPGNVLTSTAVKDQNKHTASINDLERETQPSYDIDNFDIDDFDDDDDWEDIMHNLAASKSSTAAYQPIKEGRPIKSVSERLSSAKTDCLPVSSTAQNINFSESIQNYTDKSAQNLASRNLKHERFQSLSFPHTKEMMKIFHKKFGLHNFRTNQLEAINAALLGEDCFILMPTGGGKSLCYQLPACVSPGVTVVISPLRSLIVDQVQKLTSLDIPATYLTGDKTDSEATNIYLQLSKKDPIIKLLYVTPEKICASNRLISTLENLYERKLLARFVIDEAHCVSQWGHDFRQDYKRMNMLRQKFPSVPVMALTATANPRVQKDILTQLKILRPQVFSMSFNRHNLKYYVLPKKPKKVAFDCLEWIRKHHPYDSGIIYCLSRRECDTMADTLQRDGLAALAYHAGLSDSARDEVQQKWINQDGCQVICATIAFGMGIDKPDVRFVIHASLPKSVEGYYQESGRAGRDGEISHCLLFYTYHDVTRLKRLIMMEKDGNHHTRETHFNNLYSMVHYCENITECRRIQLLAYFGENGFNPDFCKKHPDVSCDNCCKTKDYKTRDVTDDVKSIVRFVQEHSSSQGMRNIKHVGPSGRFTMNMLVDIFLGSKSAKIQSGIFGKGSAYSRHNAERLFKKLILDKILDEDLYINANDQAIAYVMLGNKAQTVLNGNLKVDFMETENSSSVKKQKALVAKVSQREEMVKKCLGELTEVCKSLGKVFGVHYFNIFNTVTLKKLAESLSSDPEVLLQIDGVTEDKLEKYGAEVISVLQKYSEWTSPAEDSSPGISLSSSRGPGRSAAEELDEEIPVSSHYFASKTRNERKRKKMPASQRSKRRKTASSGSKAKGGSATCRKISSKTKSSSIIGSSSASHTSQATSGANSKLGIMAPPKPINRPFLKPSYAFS
# Starred values were filed as active, the others as inactive; u = inconclusive; x = not tested or not shown; [ ] = remark or other dose. This is a sample that favours compounds with a hit; in the whole collection about 2.4% have one here. Calls follow the shape of the dose curve; as a rule, active = well fitted curve in the direction sought with a large enough effect; inconclusive = small, poorly fitted or top-dose-only effect, or another doubt; inactive = no such curve, though single readings can be large; an effect the other way counts as inactive or inconclusive. Potency is read from the fitted curve at half-maximal effect.
SMILES,Pol kappa inh,FEN1 inhibitor,WRN helicase inh-1,POLH inh,POLI inh,POLB inh,WRN helicase inh-2,TO DNA binding,BLM helicase inh
COc1cc(C=C2C(=O)NC(=O)NC2=O)ccc1OS(=O)(=O)c1ccccc1[N+](=O)[O-],-14.4%,-24.1%,28.2µM*,-19.0%,u,19.9%,-20.2%,-10.0%,-3.6%
CN1C(=O)C(=Cc2ccccc2Oc2ccc(Cl)cc2)C(=O)N(C)C1=O,-4.4%,-0.4%,44.7µM*,-5.9%,-0.5%,3.0%,19.2µM*,-27.3%,7.64µM*
O=C1NC(=O)C(=Cc2c(Cl)cccc2Cl)C(=O)N1,-21.1%,2.2%,35.5µM*,-3.2%,-1.4%,x,-0.4%,-3.1%,-4.4%
Cc1c(C=C2C(=O)NC(=O)NC2=O)c(=O)n(-c2ccccc2)n1C,-21.2%,-2.7%,-10.1%,-15.5%,162.1%,-13.2%,x,x,x
CCC(C)N1C(=O)/C(=C\c2ccc(N3CCCCCC3)cc2)C(=O)NC1=S (centres undefined),-12.8%,-4.8%,u,5.6%,87.1%,-23.1%,x,x,x
C[C@@H]1CO1,16.7%[60.1 µM],x,x,x,x,x,x,x,x
CN(C)CC(C(=O)Cc1ccccc1)c1ccccc1 (centres undefined),-6.3%,13.0%,44.7µM*,-13.5%,u,x,0.304µM*,2.5%,u
CC(C)CN1CC2(CCN(C(=O)c3ccncc3)CC2)C1,-6.9%[60.1 µM],x,x,x,x,x,x,x,x
O=C1CC=C2C3CC4N(CCC45c4cc(O)c(O)cc4N1C25)CC3=CCBr (centres undefined),u,u,28.2µM*,u,39.8µM*,x,19.2µM*,-3.7%,5.41µM*
CCOc1cc(C=C2C(=O)NC(=O)NC2=O)ccc1OCC(=O)N1CCOCC1,-3.1%,-5.6%,u,-10.2%,12.2%,17.0%,-4.2%,-2.9%,-11.1%
CCC(C)/C=C(C)/C=C/C1=CC2=C(Cl)C(=O)C(C)(OC(C)=O)C(=O)C2=CO1 (centres undefined),7.2%,7.6%,1.3%,-15.9%,u,-2.6%,x,x,x
COC(=O)/C=C/C(=O)N[C@@H]1CC[C@@]2(O)[C@H]3Cc4ccc(O)c5c4[C@@]2(CCN3CC2CC2)[C@H]1O5,4.9%[19.4 µM],x,x,x,x,x,x,x,x
O=C(Nc1cc(C(F)(F)F)cc(C(F)(F)F)c1)c1cccn(Cc2ccccc2Cl)c1=O,-7.6%[60.1 µM],-2.4%,x,-14.5%,8.2%,-14.4%,x,x,x
Cc1ccc(S(=O)(=O)Oc2ccccc2C=C2C(=O)N(C)C(=O)N(C)C2=O)cc1,-10.9%,-0.2%,44.7µM*,1.6%,-18.0%,-12.8%,-22.4%,-3.4%,-18.4%
Cc1ccc(OCCOc2cccc(C=C3C(=O)NC(=O)NC3=O)c2)c(C)c1,-19.1%,u,35.5µM*,-21.8%,u,u,u,-23.3%,27.1µM*
N#CC(C#N)=Cc1ccc(O)cc1,-13.8%[60.1 µM],x,x,x,x,x,x,x,x
COc1ccc(CCNc2nc3c(c(=O)n(C)c(=O)n3C)n2Cc2ccc(F)cc2)cc1OC,-6.1%,0.6%,x,-20.7%,31.3%,3.4%,x,x,x
CCC(C)N1C(=O)/C(=C\c2cnc(N(C)C)nc2)C(=O)NC1=S (centres undefined),1.8%,-0.6%,50.1µM*,-6.5%,u,15.1%,-5.5%,7.4%,-17.7%

# Compound activity as filed in PubChem.
